This is part of a sample that, as a whole, favours compounds with a hit. Of some 83,000 tested, about 20% had one in any assay.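 Values shown are percent growth following 48 h exposure of cells in 96-well plates to a single concentration of compound; below 10 was considered active.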 Values without a mark were called inactive. Active and inactive are the calls of the source.
Assays:
Test in all cases: NCI-60 one-dose screen, 48 h (100 = growth as untreated, 0 = no growth, -100 = all killed)
Settings in all cases: 10 µM unless noted
HCT-15 colon = test system: HCT-15 colon
HT29 colon = test system: HT29 colon
SNB-75 CNS = test system: SNB-75 CNS
SNB-19 CNS = test system: SNB-19 CNS
U251 CNS = test system: U251 CNS
PC-3 prostate = test system: PC-3 prostate
SK-MEL-5 melanoma = test system: SK-MEL-5 melanoma
UACC-62 melanoma = test system: UACC-62 melanoma
LOX IMVI melanoma = test system: LOX IMVI melanoma
SK-MEL-2 melanoma = test system: SK-MEL-2 melanoma
EKVX NSCLC = test system: EKVX NSCLC
SN12C renal = test system: SN12C renal
UO-31 renal = test system: UO-31 renal
TK-10 renal = test system: TK-10 renal
ACHN renal = test system: ACHN renal
CAKI-1 renal = test system: CAKI-1 renal
A498 renal = test system: A498 renal
CCRF-CEM leukemia = test system: CCRF-CEM leukemia
MOLT-4 leukemia = test system: MOLT-4 leukemia
SK-MEL-28 melanoma = test system: SK-MEL-28 melanoma

Row | SMILES | growth (HCT-15 colon) | growth (HT29 colon) | growth (SNB-75 CNS) | growth (SNB-19 CNS) | growth (U251 CNS) | growth (PC-3 prostate) | growth (SK-MEL-5 melanoma) | growth (UACC-62 melanoma) | growth (LOX IMVI melanoma) | growth (SK-MEL-2 melanoma) | growth (EKVX NSCLC) | growth (SN12C renal) | growth (UO-31 renal) | growth (TK-10 renal) | growth (ACHN renal) | growth (CAKI-1 renal) | growth (A498 renal) | growth (CCRF-CEM leukemia) | growth (MOLT-4 leukemia) | growth (SK-MEL-28 melanoma)
1 | Nc1ccc2c(c1)Cc1cc(NC(=O)C(F)(F)F)ccc1-2 | 96.4% | 90.8% | 98.6% | 101% | 96.2% | 99.5% | 98.4% | 93.7% | 102% | 98.6% | 79.9% | 97.6% | 75.7% | 106% | 104% | 96.3% | 84.6% | 86.3% | 109% | 
2 | CCC(Br)(CC)C(=O)c1ccc(OCC(=O)O)c(Cl)c1Cl | 103% | 110% | 92.7% | 104% | 106% | 108% | 97.7% |  | 96.9% | 94.6% | 95.3% | 89.1% | 92.1% | 125% | 108% | 83.8% | 97.1% | 116% | 109% | 111%
3 | CC(C)C1=NOC(=O)C1=Cc1cn(-c2ccccc2)nc1-c1ccc(Cl)cc1 | 64.9% | 67.9% | 83.8% | 86% | 71.1% | 78.7% | 83.2% |  | 6.02% (active) | 85.6% | 98.5% | 78.2% | 71.4% | 83.3% | 82.6% | 65.8% | 91.4% | 4.95% (active) | -4.85% (active) | 84.9%
4 | CCCCCC1CCCCN1C(=O)OCCCC (configuration not stated) | 101% | 103% | 81.4% | 105% | 104% | 111% | 99.4% | 76.4% | 94.7% | 102% | 89.1% | 73.3% | 84.3% | 95.6% | 104% | 79.7% | 88.1% | 84.6% | 99.5% | 
5 | c1nc(N2CCOCC2)c2[nH]ccc2n1 | 105% | 96% | 97.6% | 107% | 100% | 107% | 111% |  | 99.8% | 96% | 103% | 104% | 87.6% | 95.3% | 109% | 103% | 96.3% | 107% | 94% | 106%
6 | COc1ccc(C(=O)c2nccc3cc(OC)c(OC)cc23)cc1OC | 96.7% | 113% | 89.5% | 94.9% | 98.6% | 95.9% | 99.6% |  | 93.3% | 108% | 90.1% | 72.1% | 82.8% | 132% | 91.7% | 75.8% | 64.6% | 132% | 103% | 90.7%
7 | CCCCCCCCCCCCCCCCCCNC(=S)N/N=C/c1ccc(OC)c(OC)c1 | 88.4% | 99.9% | 88.2% | 94% | 90.1% | 92.1% | 95.3% |  | 95.2% | 111% | 92.9% | 93.4% | 77.1% | 104% | 102% | 93.9% | 82.4% | 91.7% | 100% | 100%
8 | O=c1[nH]c(CN2CCN(c3cccc(Cl)c3)CC2)nc2cc(Cl)ccc12 | 94.4% | 106% | 80.5% | 91.3% | 94.6% | 90.6% | 99.4% |  | 92.5% | 46.7% | 105% | 89.3% | 9.86% (active) | 106% | 97.5% | 99.4% | 114% | 105% | 120% | 102%
9 | CC/C=C(\C)C(CCC)(CN=O)C(=O)OCC (configuration not stated) | 99.6% | 106% | 81.9% | 105% | 99.3% | 98.3% | 111% |  | 99.7% | 106% | 112% | 108% | 90.4% | 103% | 110% | 104% | 114% | 101% | 90.1% | 116%
10 | CCc1ccc(-c2ccc(COc3ccc(CC4SC(=O)NC4=O)cc3)cc2)cc1 (configuration not stated) | 56.4% | 103% | 76.2% | 87.1% | 72.8% | 65.6% | 39.8% | 60.2% | 63.3% | 71.6% | 63% | 74.5% | 61.1% | 92.8% |  | 51% | 100% | 61.3% | 58.5% | 
11 | O=[N+]([O-])c1cc([N+](=O)[O-])c(C(F)(F)F)cc1NN=C(c1ccc(O)cc1)c1ccc(O)cc1 | 13.7% | 91.6% | 92.7% | -4.43% (active) | 26.2% | 51.1% | -96.7% (active) | 60.6% | 14% | -80.3% (active) | 92.7% | 79.7% | -79.4% (active) | 123% |  | 98% | 103% | 112% | 107% | 
12 | O=C1CC(c2ccc3c(c2)OCO3)Nc2ccccc21 (configuration not stated) | 22% | 4.29% (active) | 7.16% (active) | 33.2% | 15% | 16.8% | 18.9% |  | 37.4% | 40.1% | 48.1% | 34.4% | 43.9% | 40.1% | 46.9% | 33.9% | -11.2% (active) | 10.8% | 62.7% | 47.5%
13 | CCN(CC)c1ccc2cc(C(Nc3ccc(Cl)cc3)c3nnnn3C(C)(C)C)c(=O)oc2c1 (configuration not stated) | 91.8% | 90.7% | 68.5% | 87% | 82.6% | 71.5% | 80% |  | 72.4% | 89.5% | 81.4% | 89.6% | 71.8% | 85.7% | 92.4% | 73.1% | 81% | 93.5% | 63.5% | 95.8%
14 | COc1ccc(C(C(=O)O)c2ccc(OC)cc2)cc1 | 99.4% | 114% | 72.2% | 113% | 113% | 101% | 110% | 116% | 106% | 111% | 106% | 121% | 108% | 114% | 109% | 112% | 86.7% | 100% | 104% | 
15 | Cc1ccc(Cn2c(O)c(N=NC(=O)c3ccc(S(N)(=O)=O)cc3)c3ccccc32)cc1 | 106% | 111% | 92.4% | 100% | 97.8% | 94.5% | 98.5% |  | 103% | 109% | 103% | 96.9% | 73% | 106% | 93.3% | 92.9% | 86.8% | 106% | 93.8% | 106%
16 | CC(C)C1=NOC(=O)C1=Cc1cn(-c2ccccc2)nc1-c1ccccc1 | 77.4% | 49.2% | 72.5% | 74.8% | 53% | 67.9% | 91.6% | 76.1% | 18% | 99.2% | 99.3% | 79.2% | 70.2% | 82.3% | 84.5% | 57.7% | 93.6% | 8.48% (active) | 7.72% (active) | 

From PubChem BioAssay (NCI)
